# Assay results reported in PubChem BioAssay (NCATS).
# Unmarked numbers belong to inactive results. Records with an inconclusive call do not appear. Where a call stands in place of a potency, no number is given. Active and inactive are the calls of the source. Calls follow the shape of the dose curve; as a rule, active = well fitted inhibition curve with a large enough effect; inconclusive = small, poorly fitted or top-dose-only effect; inactive = flat fitted curve, though single readings scatter.
# Biological target: DNA dC->dU-editing enzyme APOBEC-3G (Homo sapiens) (UniProt Q9HC16)
# Assay: qHTS for inhibitors of Vif-A3G interactions: Validation (AID 588379)
# Conditions: Vif-A3G protein interaction assay; series mostly up to 46.1 µM
# In short: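 HeLa cells stably expressing Vif and A3G-eYFP, 700 cells/well, incubated overnight at 37 deg C, then exposed to compound overnight at 37 deg C. Inhibition of Vif-mediated degradation read as increased yellow fluorescence (Ex 488/Em 500-530) by laser-scanning cytometry.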
# Chain of DNA dC->dU-editing enzyme APOBEC-3G (Homo sapiens) (Q9HC16 whole entry, looked up): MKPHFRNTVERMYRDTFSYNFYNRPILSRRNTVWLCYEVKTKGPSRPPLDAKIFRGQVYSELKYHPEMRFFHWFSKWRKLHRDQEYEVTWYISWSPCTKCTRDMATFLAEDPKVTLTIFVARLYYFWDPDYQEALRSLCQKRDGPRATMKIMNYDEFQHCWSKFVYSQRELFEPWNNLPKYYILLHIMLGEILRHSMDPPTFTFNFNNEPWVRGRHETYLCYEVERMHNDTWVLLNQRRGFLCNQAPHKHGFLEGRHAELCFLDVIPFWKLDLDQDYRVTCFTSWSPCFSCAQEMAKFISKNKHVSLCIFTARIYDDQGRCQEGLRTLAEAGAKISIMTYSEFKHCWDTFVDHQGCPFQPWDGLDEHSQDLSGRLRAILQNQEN
row,Compound,Potency
1,CC(N)=NCc1cccc(CN)c1,inactive
2,O=C(O)c1cc(=O)c2ccc(Cl)cc2[nH]1,inactive
3,NCCCCCCNS(=O)(=O)c1cccc2c(Cl)cccc12,inactive
4,CN(C)CCCCSC(=N)N,inactive
5,O=C(OCCN1CCCCC1)c1c[nH]c2ccccc12,inactive

# Biological target: Voltage-gated inwardly rectifying potassium channel KCNH2 (Homo sapiens) (UniProt Q12809)
# Assay: qHTS Assay for Small Molecule Inhibitors of the Human hERG Channel Activity (AID 588834);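 also: top concentration of the series differs between compounds; lower thallium flux fluorescence means stronger hERG block; nearly all actives have a fitted effect of over 50% in size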
# Conditions: U2OS BacMam hERG, FluxOR thallium flux fluorescence; series mostly up to 46.1 µM
# In short: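 U2OS cells BacMam-transduced with hERG, 2000 cells/well, compound ~10 min at 37 °C before stimulation buffer. FluxOR thallium flux fluorescence read kinetically on FDSS; decrease indicates block; AC50 from Hill fits.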
# Chain of Voltage-gated inwardly rectifying potassium channel KCNH2 (Homo sapiens) (Q12809 whole entry, looked up): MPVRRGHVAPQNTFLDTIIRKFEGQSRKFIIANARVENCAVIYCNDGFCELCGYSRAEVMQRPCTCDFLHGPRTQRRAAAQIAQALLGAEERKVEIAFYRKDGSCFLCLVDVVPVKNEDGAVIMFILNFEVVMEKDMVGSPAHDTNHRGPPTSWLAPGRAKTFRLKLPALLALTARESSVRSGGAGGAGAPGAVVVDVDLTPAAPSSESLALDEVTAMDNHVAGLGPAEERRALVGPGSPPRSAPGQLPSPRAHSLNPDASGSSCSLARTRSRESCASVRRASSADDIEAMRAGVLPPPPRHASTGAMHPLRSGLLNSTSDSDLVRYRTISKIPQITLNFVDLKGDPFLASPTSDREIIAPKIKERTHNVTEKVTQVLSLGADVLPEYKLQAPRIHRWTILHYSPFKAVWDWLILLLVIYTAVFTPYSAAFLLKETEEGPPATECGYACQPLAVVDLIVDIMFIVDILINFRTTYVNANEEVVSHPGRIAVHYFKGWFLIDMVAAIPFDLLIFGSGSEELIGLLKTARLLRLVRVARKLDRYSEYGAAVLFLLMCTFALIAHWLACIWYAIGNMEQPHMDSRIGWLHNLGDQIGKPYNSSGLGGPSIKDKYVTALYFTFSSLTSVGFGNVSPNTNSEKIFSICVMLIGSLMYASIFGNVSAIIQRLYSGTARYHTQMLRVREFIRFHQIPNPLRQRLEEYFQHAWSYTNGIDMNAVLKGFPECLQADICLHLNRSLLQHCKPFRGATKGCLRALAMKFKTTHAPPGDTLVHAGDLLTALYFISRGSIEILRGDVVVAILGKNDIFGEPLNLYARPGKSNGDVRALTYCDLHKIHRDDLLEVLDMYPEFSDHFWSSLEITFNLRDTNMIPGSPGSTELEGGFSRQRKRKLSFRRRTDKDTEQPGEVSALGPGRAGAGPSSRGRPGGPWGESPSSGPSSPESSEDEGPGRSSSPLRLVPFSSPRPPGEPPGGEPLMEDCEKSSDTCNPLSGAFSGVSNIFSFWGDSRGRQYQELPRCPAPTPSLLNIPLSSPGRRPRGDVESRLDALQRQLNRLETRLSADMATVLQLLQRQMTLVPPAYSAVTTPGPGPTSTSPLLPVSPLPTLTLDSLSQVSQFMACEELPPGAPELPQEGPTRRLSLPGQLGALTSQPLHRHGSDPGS
row,Compound,Potency
1,CC(N)=NCc1cccc(CN)c1,inactive
2,CCCn1c(=O)c2[nH]c(-c3ccc(OCC(=O)Nc4ccc(C#N)cc4)cc3)nc2n(CCC)c1=O,inactive
3,NC(CCC(=O)NCS(=O)(=O)O)C(=O)O (stereo not drawn),inactive

# System: Zika virus NS2B-NS3 protease
# Assay: Primary screen GU AMC qHTS for Zika virus inhibitors (AID 1347154); also: nearly all actives have a fitted effect of over 70% in size
# Conditions: Zika NS2B-NS3 unlinked protease, AMC fluorogenic substrate; series mostly up to 54.1 µM
# In short: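 Fluorogenic AMC-substrate cleavage by noncovalent NS2B-NS3 protease complex (25 nM, pH 8.0 Tris buffer with Tween 20) followed for 15 minutes at room temperature (~20% conversion). Percent inhibition from ex340/em450 signal change, fitted by 4-parameter Hill equation.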
Compound,Potency,"activity change, negative = inhibition"
COC(=O)[C@H](CCCN=C(N)N)NC(=O)CCCc1c(-c2ccccc2)[nH]c2c(F)cc(F)cc12,inactive,–
CC(N)=NCc1cccc(CN)c1,inactive,–
O=C(O)CCC/C=C\C[C@@H]1C(/C=C/[C@@H](O)COc2cccc(C(F)(F)F)c2)[C@@H](O)C[C@@H]1O (stereo partly drawn),–,0.372% [at 6.83 µM]
O=C(O)c1cc(=O)c2ccc(Cl)cc2[nH]1,inactive,–
N#C/C(=C(/N)Sc1ccc(N)cc1)c1ccccc1C(F)(F)F,inactive,–
C[C@H](CCC(=O)NCC(=O)O)C1CC[C@H]2C3CC[C@@H]4C[C@H](O)CC[C@]4(C)C3C[C@H](O)[C@]12C (stereo partly drawn),inactive,–
Nn1cc(Br)c(=O)[nH]c1=O,inactive,–
Clc1ccc(-c2nc3sccn3c2/C=N/OCc2ccc(Cl)c(Cl)c2)cc1,inactive,–
CC12CCC3C(CCC4CC(O)CCC43C)C1CC=C2c1ccccc1 (stereo not drawn),inactive,–
O=C(O)c1cc(Oc2ccc([N+](=O)[O-])cc2)cc(Oc2ccc([N+](=O)[O-])cc2)c1,inactive,–
